Screening data deposited in PubChem by Sanford-Burnham Center for Chemical Genomics.
CYP2C19 inh: inhibitors of human CYP2C19; P33261; CYP2C19 Supersomes, luciferin-H EGE luminescence, 30 min; inhibition, % at 5 µM; hit rate 21% among 96,000; AID 778;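 active means CYP2C19 inhibition above a set limit at 5 µM in the primary screen, cut at about 50% in these data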;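 further: plate controls were negative control wells for no effect and 2.5 mM tranylcypromine positive control for full effect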
Target sequence (P33261 whole entry, looked up): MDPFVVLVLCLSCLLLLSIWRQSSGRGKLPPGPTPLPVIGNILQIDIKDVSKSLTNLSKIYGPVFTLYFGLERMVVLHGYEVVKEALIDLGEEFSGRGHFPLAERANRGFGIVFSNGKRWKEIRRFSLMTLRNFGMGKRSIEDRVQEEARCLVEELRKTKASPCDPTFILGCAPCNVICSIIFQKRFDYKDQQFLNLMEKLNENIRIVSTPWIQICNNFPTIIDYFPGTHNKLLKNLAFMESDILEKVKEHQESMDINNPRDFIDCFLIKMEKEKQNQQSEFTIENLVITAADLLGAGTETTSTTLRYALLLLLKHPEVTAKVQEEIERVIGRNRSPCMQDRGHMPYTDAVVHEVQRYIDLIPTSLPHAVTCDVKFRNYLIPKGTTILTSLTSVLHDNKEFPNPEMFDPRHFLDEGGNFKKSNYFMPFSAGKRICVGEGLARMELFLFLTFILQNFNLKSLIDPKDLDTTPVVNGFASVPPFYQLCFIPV
CYP2C19 act: activators of human cytochrome P450 2C19; 96,000 tested, under 10 active; AID 1025; activation factor at 5 µM; P33261; recombinant CYP2C19, luciferin-H EGE luminescence; stronger effect = higher value; 0 = fully inhibited enzyme, 1 = untreated enzyme;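 active means activation factor of at least 2 at 5 µM in the primary screen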;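 further: 0 = wells with 2.5 mM tranylcypromine and 1 = vehicle-only wells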
PTK2B oligo ant: Pyk2 (human) oligomerization antagonism; hit rate 0.83% among 99,000; AID 1347419; z-score (the deposit names both 25 µM and 10 µM); Q14289; Q293 cells, Pyk2 FERM NanoBiT luminescence; stronger effect = lower value;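 active means Z-score of -3 or lower, scaled per plate to the spread of control and sample wells; inactive means z-score above -3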;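 further: negative z-score means lost luminescence so less FERM oligomerization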
CYP2C9 act: increases human cytochrome P450 2C9 activity; P11712; recombinant CYP2C9, luciferin-H conversion, luminescence; stronger effect = higher value; factor 1 = untreated enzyme, 0 = blocked; activation factor at 5 µM; hit rate 1.4% among 96,000; AID 1024;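 active means activation factor of 2 or more for CYP2C9 at a 5 µM dose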;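 further: 0 = sulfaphenazole-blocked wells and 1 = vehicle-only wells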
CYP2C9 inh: human CYP2C9 inhibition | hit rate 20% among 96,000 | CYP2C9 Supersomes, luciferin-H conversion, luminescence | AID 777 | P11712 | inhibition, % at 5 µM;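 active means blocking of liver enzyme CYP2C9 beyond about 50% at 5 µM, limit read from the data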
An asterisk follows results filed as active; / = no result given. In the library only some 28% were active in any assay of this set; here they are far more common.

SMILES | CYP2C19 inh | CYP2C19 act | PTK2B oligo ant | CYP2C9 act | CYP2C9 inh
O=C(CSc1nncc2ccccc12)N1CCOCC1 | 15 | 0.8 | 0.06 | 1.1 | -9
CCN=C1SC(CC(=O)Nc2sc3c(c2C#N)CCCC3)C(=O)N1CC (stereo not drawn) | 20 | 0.8 | 0.05 | 0.5 | 53*
CCc1nnc(NC(=O)C2COc3ccccc3O2)s1 (stereo not drawn) | 14 | 0.9 | 0.14 | 0.4 | 56*
COc1ccc(CC(=O)Nc2cc(C)on2)cc1OC | 13 | 0.9 | 0.52 | 0.9 | 10
Cc1nc2ccc(C(C(F)(F)F)(C(F)(F)F)C(F)(F)F)cc2[nH]1 | 42 | 0.6 | -1.9 | 0.4 | 63*
CCNS(=O)(=O)c1ccc(NC(=O)Cn2nc(C(F)(F)F)cc2C)cc1 | -17 | 1.2 | -0.07 | 0.4 | 57*
O=C(CN1C(=O)c2ccccc2C1=O)OCC(=O)N1CCc2ccccc2C1 | -14 | 1.1 | -0.81 | 1.4 | -44
CN1C(=O)C(O)(C2COC(C)(C)CC2=O)c2cc(Br)ccc21 (stereo not drawn) | 54* | 0.5 | -0.05 | 1 | -5
Cc1ccc(C(=O)ON=C2CCN(S(=O)(=O)c3ccccc3)CC2)cc1 | 12 | 0.9 | 1.8 | 1 | -3
O=C(CN1C(=O)NC2(CCCCCC2)C1=O)c1ccc2c(c1)OCCO2 | 14 | 0.9 | -2.5 | 0.6 | 41
CC(C)C(NC(=S)NCc1ccccc1)C(=O)O (stereo not drawn) | 86* | 0.1 | -0.9 | 0.7 | 34
Cc1ccc(C(C(=O)NC2CCCCC2)N2CCCC2)cc1 (stereo not drawn) | 0 | 1 | 1.3 | 0.9 | 6
Cc1nc2ccccc2nc1CSc1nnc(N)s1 | 54* | 0.5 | 0.36 | 1.2 | -24
COC(=O)[C@@H](NC(=O)Nc1cccc(OC)c1)C(C)C | -8 | 1.1 | 0.87 | 1.1 | -6
O=S(=O)(Nc1cccc(-c2cn3ccsc3n2)c1)c1ccc(F)cc1 | 69* | 0.3 | -1.7 | 0.2 | 79*
CC(C)(CN1CCCCC1)NS(=O)(=O)c1ccc(Cl)cc1 | 55* | 0.5 | -0.28 | 1.1 | -6
CCCCCCOC(=O)Sc1nc2ccccc2o1 | 52* | 0.5 | 0.52 | 0.3 | 65*
CC(=O)Nc1ccc(OCC(O)CN2CCN(c3cc(Cl)ccc3C)CC2)cc1 (stereo not drawn) | 84* | 0.2 | -0.45 | 0.4 | 61*
O=S(=O)(c1ccccc1)N1C2CCC1CC(O)(c1cccnc1)C2 (stereo not drawn) | 4 | 1 | -0.09 | 1.1 | -8
COc1ccc(Cl)cc1C(=O)Nc1ccc(S(=O)(=O)N2CCCC2)cc1 | -21 | 1.2 | -1.4 | 0.9 | 10
COCCNC(=O)c1cc2c(-c3ccc(Cl)cc3)nn(C)c2s1 | 20 | 0.8 | / | 0.9 | 9
Cn1c(SCC(=O)NCc2cccs2)nnc1-c1cccs1 | -16 | 1.2 | -0.14 | 1.1 | -14
CSCC[C@H](NC(=O)c1nn(C)c(=O)c2ccccc12)c1nc2ccccc2[nH]1 | 41 | 0.6 | -0.64 | 0.1 | 94*
Cc1cccc2cc(C#N)c(NCCNC(=S)NCCCN3CCOCC3)nc12 | 6 | 0.9 | -0.1 | 0.3 | 71*
CSc1nsc(SC)c1C(=O)N1CCN(S(=O)(=O)c2ccc(C)cc2)C1C (stereo not drawn) | 42 | 0.6 | -1.5 | 0.3 | 74*
SMILES | CYP2C19 inh | CYP2C19 act | PTK2B oligo ant | CYP2C9 act | CYP2C9 inh
Cc1cc(SCCOc2ccc(Br)cc2)nc(N)n1 | 32 | 0.7 | 1.2 | 0.5 | 54*
O=C(Nc1nnc(C2CC2)s1)c1cc(-c2ccccc2)nn1-c1ccccc1 | 21 | 0.8 | -3.2* | 0.7 | 34
C=CCOc1cccc(C2C(C(=O)c3ccc(C)o3)=C(O)C(=O)N2CCN(C)C)c1 (stereo not drawn) | -4 | 1 | -0.08 | 1.1 | -7
CCOCCCNC(=O)C1CCN(c2cc(C)nc3c(-c4ccc(OC)c(OC)c4)c(C)nn23)CC1 | -7 | 1.1 | -0.54 | 0.5 | 46
Cc1cc(Cl)ccc1OCCCC(=O)NCC1CCCO1 (stereo not drawn) | 27 | 0.7 | 0.54 | 2.3* | -131
O=C(Nc1ccc2c(c1)Cc1ccccc1-2)c1ccco1 | 10 | 0.9 | -1.2 | 0.9 | 9
CCN(CC)C(=O)COC(=O)c1cc(-c2ccc(OC)cc2)nc2ccccc12 | 91* | 0.1 | -1.9 | 0 | 98*
CCOC(=O)CSc1nnc(CNc2cccc(Cl)c2)n1C | / | / | 0.06 | / | /
COc1ccc(N(CC(=O)N2CCCCC2)S(=O)(=O)c2c(C)nn(C)c2C)cc1 | 28 | 0.7 | / | 1 | -2
COC(=O)C(C)Oc1ccc(=O)[nH]n1 (stereo not drawn) | -3 | 1 | 0.64 | 1.1 | -7
CCOC(=O)NCc1cc(-c2nn(C)c(=O)c3ccccc23)ccc1C | 69* | 0.3 | 0.16 | 0.2 | 78*
COc1cc(NC(=O)CSc2nc3ccccc3cc2Cc2ccccc2)cc(OC)c1 | 83* | 0.2 | 0.97 | 0.4 | 64*
COc1cccc(NC(=O)NCCCN2CCN(c3ccc(F)cc3)CC2)c1 | 11 | 0.9 | 0.43 | 0.8 | 21
O=C(c1cc(-c2cccs2)nc2ccccc12)N1CCN(S(=O)(=O)c2ccccc2)CC1 | 84* | 0.2 | -0.47 | 0.1 | 94*
COc1cc(NC(=O)C2CCCN2S(=O)(=O)c2cccc3cccnc23)cc(OC)c1OC (stereo not drawn) | -1 | 1 | / | 0.2 | 83*
CCn1ncc2c(OCc3ccc(C#N)cc3)cc(C)nc21 | 64* | 0.4 | -0.86 | 0.4 | 63*
CCc1ccc(N(C(=O)c2ccco2)C(C(=O)NC2CCCC2)c2ccco2)cc1 (stereo not drawn) | / | / | -0.92 | / | /
O=C(Nc1cc(C(F)(F)F)ccc1-n1cncn1)c1ccc(Cl)cc1 | 74* | 0.3 | -0.77 | 0.8 | 22
C/C(=N\N=C(/N)SC1CC(=O)N(c2ccc(Br)cc2)C1=O)c1cccs1 (stereo not drawn) | 13 | 0.9 | 0.51 | 0.5 | 48
Cc1ccc(-c2cc(C(F)F)n3ncc(C(=O)N4CCN5CCCC5C4)c3n2)cc1 (stereo not drawn) | -7 | 1.1 | 1.7 | 0.6 | 37
CCOc1ccccc1C1CC(=O)Nc2cc3c(cc21)OCCO3 (stereo not drawn) | 54* | 0.5 | -2 | 0.3 | 69*
CN(C(=O)CN1CCC(NC(=O)C2CCCCC2)CC1)C1CCCCC1 | 2 | 1 | -1.2 | 1 | 0
Cc1cc(C(=O)Cn2nnc3ccccc3c2=O)c(C)n1-c1c(C)n(C)n(-c2ccccc2)c1=O | 2 | 1 | -0.46 | 0.8 | 23
c1ccc(C2CC(c3ccccc3)n3ncnc3N2)cc1 (stereo not drawn) | 93* | 0.1 | 0.57 | 0.5 | 45
N#CC1=C(N)N(c2ccccc2)C(c2cccc([N+](=O)[O-])c2)C1(C#N)C#N (stereo not drawn) | 38 | 0.6 | -0.87 | 0.5 | 53*
CNC(=O)C1CC(=O)N(Cc2ccc(OC)c(OC)c2)C(=Nc2ccc(OC)cc2)S1 (stereo not drawn) | 38 | 0.6 | -0.4 | 0.6 | 41
CCn1c(SCC(=O)Nc2cc(NC(C)=O)ccc2OC)nnc1-c1ccccn1 | / | / | 0 | / | /
COc1cccc(C(=O)Nc2cccc(NC(C)=O)c2)c1 | 32 | 0.7 | 0.27 | 1.1 | -9
Cc1ccc(CS(=O)(=O)CCC(=O)NCCCN2CCCC2)cc1 | -9 | 1.1 | -0.7 | 0.9 | 10
